Hits are enriched below; roughly 2.4% of the tested compounds scored in any of these assays.
CHO-K1 Ca ag – M1 agonist counterscreen hit in parental CHO-K1 cells; 360,000 tested, 0.48% active; AID 602248; activation, % at 3 µM; Fluo-8 calcium fluorescence; scaled to maximal ATP response, vehicle zero; in the data active = activation above about 15%;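 also: untransfected CHO-K1 host cells lacking M1 receptor as counterscreen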
M1 ag – activates human CHRM1 receptor | 360,000 tested, 0.33% active | activation, % at 3 µM | P11229 | AID 588814 | CHO-K1 hM1, Fluo-8 calcium fluorescence, agonist mode; 0% DMSO, 100% acetylcholine EC100;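 active = activation above the run's mean compound activation plus 3 SD, cut at about 16% in these data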;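 also: peak over basal fluorescence ratio within a 140 s kinetic read after compound addition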
Target sequence (P11229 whole entry, looked up): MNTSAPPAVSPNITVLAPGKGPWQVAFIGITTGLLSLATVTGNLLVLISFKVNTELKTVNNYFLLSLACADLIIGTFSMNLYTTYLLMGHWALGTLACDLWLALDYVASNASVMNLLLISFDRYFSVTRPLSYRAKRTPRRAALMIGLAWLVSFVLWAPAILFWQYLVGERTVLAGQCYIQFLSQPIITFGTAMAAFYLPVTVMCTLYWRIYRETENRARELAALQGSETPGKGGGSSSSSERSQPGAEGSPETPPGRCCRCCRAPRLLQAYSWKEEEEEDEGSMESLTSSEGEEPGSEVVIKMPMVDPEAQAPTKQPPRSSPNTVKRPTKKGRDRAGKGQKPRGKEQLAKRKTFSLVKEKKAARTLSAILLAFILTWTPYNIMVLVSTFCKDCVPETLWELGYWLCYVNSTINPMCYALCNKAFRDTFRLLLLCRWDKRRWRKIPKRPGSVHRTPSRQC
CHO-K1 Ca antag – nonselective inhibitor or artifact in parental CHO-K1 cells; inhibition, % at 3 µM; ATP-induced calcium, Fluo-8 fluorescence; AID 602250; 360,000 tested, 0.6% active;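 active = inhibition above a per-plate cutoff, the plate's mean sample inhibition plus 3 SD, cut at about 24% in these data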
CHRM1 antagonist – blocks human M1 muscarinic receptor; P11229; CHO-K1 hM1, Fluo-8 calcium fluorescence, ACh EC80 antagonist; inhibition, % at 3 µM; 360,000 tested, 1.3% active; AID 588852;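 active = percent inhibition above its own plate's cutoff, namely the mean of that plate's compound wells plus 3 SD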;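 also: peak over basal fluorescence ratio during 140 s after agonist addition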
CHO-K1 Ca PAM – counter-screen for M1 PAMs: effect in parental CHO-K1 cells; AID 602247; 360,000 tested, 0.02% active; activation, % at 3 µM; ATP EC20, Fluo-8 calcium fluorescence; 0% at ATP EC20, 100% at ATP max;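 active = activation above the run cutoff, the mean activation of all test compounds plus 3 SD, cut at about 40% in these data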;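 also: peak over basal fluorescence ratio in a 140 s read after ATP addition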
CHRM1 PAM – human CHRM1 positive allosteric modulation; 360,000 tested, 0.088% active; activation, % at 3 µM; CHO-K1 hM1, Fluo-8 calcium fluorescence, ACh EC20; 0% = ACh EC20, 100% = maximal ACh; in the data active = activation above about 19%, passing the limit was not always enough
Of the large screens only hits and unclear results are named; the others gave an inactive call.

CCC(C#CCN1CCOCC1)(CC)OCCC#N	none
CCOP(=O)(OCC)C(NC(=O)c1cccs1)c1ccccc1 (stereo not given)	none
O=C(CCCn1c(SCC(=O)NC2CCCCC2)nc2ccccc2c1=O)NCC1CCCO1 (stereo not given)	none
CNc1cccc(-c2cc(OC)ccc2OC)n1	CHRM1 antagonist 42.0
COc1ccc2cc(-c3[nH]ncc3CN3CCCN(c4ccccc4)CC3)ccc2c1	none
COc1ccc(C2CC(=O)Oc3c(C(C)C)ccc(C)c32)cc1 (stereo not given)	M1 ag 18.1
O=C(Nc1cccc(Cl)c1N1CCOCC1)c1cccnc1Cl	CHO-K1 Ca ag 21.9
CC1CCCCC12NC(=O)N(CC(=O)N1CCN(Cc3ccc(C#N)cc3)CC1)C2=O (stereo not given)	none
CN1C(=S)SC(C)(NO)C1(C)C (stereo not given)	CHRM1 PAM 26
COC1OC(COCc2ccccc2)C(N)C(OCc2ccccc2)C1OCc1ccccc1 (stereo not given)	CHRM1 antagonist 41.7
CCN1C[C@@H]2[C@@H]3C(=O)N(Cc4ccccc4)C(=O)[C@@H]3[C@](C)(C1=O)N2C(=O)c1ccccc1	none
COC(C[C@H]1O[C@H]1[C@@H](O)COCc1ccccc1)OC	CHRM1 antagonist 39
O=C(NCc1cccc2[nH]ccc12)C1CCC(=O)N(CCc2ccccc2)C1 (stereo not given)	none
Cc1ccccc1S(=O)(=O)NC(=O)C1(C)CCN1C(=O)COc1ccc(Cl)cc1 (stereo not given)	none
C=CCn1c(C)c(C(C)=O)c(N2CCCC2)nc1=S	CHRM1 antagonist 98
CCC(C)(C#CCN1CCCCC1)OC(C)=O (stereo not given)	none
O=C(CCc1ccccc1)NNC(=O)COc1ccc([N+](=O)[O-])cc1	none
Cc1nn(C)c(C)c1CNC(=O)c1nn2c(c1Cl)NC(c1cccs1)CC2C(F)(F)F (stereo not given)	none
COc1ccc(C(=O)OCC(=O)NCCc2ccc(F)cc2)cc1S(=O)(=O)N1CCOCC1	CHRM1 antagonist 33.4
CCCCN(C=O)c1c(CC)nc2ccc(C(=O)N3CCN(S(=O)(=O)CC)CC3)cn12	none
Cc1ccc(-n2nc(C(=O)c3ccccc3)n3c(=O)cc(-c4ccccc4)nc23)cc1	CHRM1 antagonist 37
COCCNC(=O)c1cccc(OC2CCN(Cc3ccc(C(C)C)cc3)CC2)c1	none
Cc1cc[n+](C(C)C(=O)c2ccc(-c3ccccc3)cc2)cc1 (stereo not given)	CHRM1 antagonist 58
CC(=O)N(CCCCl)C(C#N)c1ccccc1 (stereo not given)	M1 ag 51
Cc1cc(C(=O)O)ccc1-c1ccc(/C=C2\SC(=O)N(CC(=O)Nc3ccc4c(c3)OCO4)C2=O)o1	CHO-K1 Ca antag 27
CS(=O)(=O)Nc1ccc(C(=O)NCc2ccccn2)cc1	none
O=C1COc2ccc(C(=O)CSc3nnc(Cc4ccccc4)o3)cc2N1	none
Oc1ccc(Cl)cc1C=Nc1ccc2c3c(cccc13)CC2	CHO-K1 Ca ag 44, M1 ag 22, CHO-K1 Ca antag 32
COc1ccc(N2CCN(CC(O)COC(c3ccccc3)c3ccccc3)CC2)cc1 (stereo not given)	none
CCN1CCN(C2=C(Cl)C(=O)N(Cc3ccccc3)C2=O)CC1	CHRM1 antagonist 78
O=C(Nc1ccc(Oc2ccccc2)cc1)C1CCN(c2c3c(nc4ncnn24)CCC3)CC1	CHRM1 antagonist 36
OC(c1cccnc1)c1nc(-c2cccc(F)c2)cs1 (stereo not given)	none
CCOC(=O)C1CCN(C(=O)COc2ccc3c(c2)OCO3)CC1	none
COc1ccc(NC(=O)CCN2CCN(S(=O)(=O)c3ccc(C(C)C)cc3)CC2)cc1	CHO-K1 Ca ag 18.2
O=S1(=O)C[C@H](N2CCCC2)[C@@H](COCc2ccccc2)N1	CHO-K1 Ca antag 25
COc1ccc(C(=O)C2CCCN(C3Cc4ccccc4C3)C2)cc1OC (stereo not given)	CHRM1 antagonist 89.9
CC(C)(C)c1cc(CCC(=O)NNC(=S)NC(=O)c2ccccc2)cc(C(C)(C)C)c1O	CHO-K1 Ca ag 56.4, M1 ag 80.8, CHO-K1 Ca antag 30.1, CHRM1 antagonist 48.5
O=[N+]([O-])c1ccc(C2=NN(c3ccccc3)C(c3ccco3)C2)cc1 (stereo not given)	CHO-K1 Ca ag 71, M1 ag 78, CHO-K1 Ca antag 59, CHRM1 antagonist 71
CC[C@@H](C)[C@@H]1CN([C@@H](C)CN2CCC[C@H]2CN2C(N)=NC[C@@H]2Cc2ccccc2)C(=N)N1CCCC1CCCC1	CHRM1 antagonist 76.0
